According to PubChem BioAssay (NCI):
This is part of a sample that, as a whole, favours compounds with a hit. Of some 79,000 tested, about 15% had one in any assay. Calls of active or inactive are those of the source. No stated cut-off is given here; in the data, active means growth inhibition above about 70%; inactive means the rest.

Legend:
[1] = NCI Yeast Anticancer Drug Screen. Data for the rad50 strain (AID 155);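 further: 0% = growth of vehicle-only cultures of the same strain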; settings: S. cerevisiae rad50 strain growth inhibition, stronger effect = higher value
Summary of the method: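 Vehicle-treated cultures provide the reference for the growth inhibition reported for compound-exposed, repair-deficient yeast.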

[2] = NCI Yeast Anticancer Drug Screen. Data for the mec2-1 strain (AID 157); settings: S. cerevisiae mec2-1 strain, stronger effect = higher value
Summary of the method: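 Growth inhibition is read against vehicle-treated controls after compound exposure of the mec2-1 yeast strain, which is defective in DNA damage repair or cell cycle control.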

[3] = NCI Yeast Anticancer Drug Screen. Data for the sgs1 mgt1 strain (AID 161);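 further: 0% = growth of cultures given vehicle only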; settings: S. cerevisiae sgs1 mgt1 strain, stronger effect = higher value
Summary of the method: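 Growth of a repair-deficient yeast mutant was monitored after compound treatment and expressed as inhibition relative to vehicle-treated cultures.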

[4] = NCI Yeast Anticancer Drug Screen. Data for the cln2 rad14 strain (AID 165);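 further: 0% = growth equal to vehicle treated cultures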; settings: S. cerevisiae cln2 rad14 strain, stronger effect = higher value
Summary of the method: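 Growth inhibition, relative to vehicle-treated controls, is the read-out. The test organism is a yeast strain with defined genetic alterations, cln2 rad14.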

[5] = NCI Yeast Anticancer Drug Screen. Data for the bub3 strain (AID 167); settings: S. cerevisiae bub3 mutant strain, stronger effect = higher value
Summary of the method: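 Mutant yeast screening strain plus compound; vehicle-treated cultures serve as the 0% inhibition reference.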

[6] = NCI Yeast Anticancer Drug Screen. Data for the mlh1 rad18 strain (AID 175); settings: S. cerevisiae mlh1 rad18 strain growth inhibition, stronger effect = higher value
Summary of the method: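 Cells of a genetically altered yeast strain, deficient in DNA damage repair, were treated with compound. Their growth was then compared with that of vehicle-treated cultures to give inhibition.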

[7] = at 5.0 µM (retest, dose inferred, filed as 0.5)
[8] = at 50.0 µM (retest, dose inferred, filed as 5.0)

Measured: growth inhibition

Cc1ccc(C)c([N+](=O)[O-])c1
inactive: [1]; [7] -2% | [1]; [8] 11% | [1]; at 50.0 µM 51.1% | [2]; [7] 1% | [2]; [8] -2% | [2]; at 50.0 µM 17.6% | [3]; [7] -1% | [3]; [8] -2% | [3]; at 50.0 µM 13.8% | [4]; [7] 1% | [4]; [8] 1% | [4]; at 50.0 µM -7.1% | [5]; [7] -1% | [5]; [8] 1% | [5]; at 50.0 µM 6.25% | [6]; [7] 0% | [6]; [8] 12% | [6]; at 50.0 µM 28.2%

C=C(C)[P+](C)(c1ccccc1)c1ccccc1
inactive: [1]; [7] -12% | [1]; [8] 25% | [2]; [7] -12% | [2]; [8] 6% | [2]; at 50.0 µM 0.95% | [3]; [7] -8% | [3]; [8] 22% | [3]; at 50.0 µM 28.9% | [4]; [7] 1% | [4]; [8] -2% | [4]; at 50.0 µM 4.4% | [5]; [7] -18% | [5]; [8] 6% | [5]; at 50.0 µM -9.3% | [6]; [7] -4% | [6]; [8] 4% | [6]; at 50.0 µM 29.3%
active: [1]; at 50.0 µM 72.7%

CN(C)CCCC1(c2ccccc2)SC(C)(C)c2ccc(Cl)cc21 (stereo not given)
inactive: [1]; [7] -36% | [1]; [8] 28% | [1]; at 50.0 µM 15.3% | [2]; [7] -4% | [2]; [8] 7% | [2]; at 50.0 µM 28.9% | [3]; [7] 0% | [3]; [8] 39% | [3]; at 50.0 µM 44.2% | [4]; [7] 0% | [4]; [8] 0% | [4]; at 50.0 µM -9.75% | [5]; [7] -2% | [5]; [8] 11% | [5]; at 50.0 µM 19.3% | [6]; [7] 11% | [6]; [8] 56% | [6]; at 50.0 µM 66%

N#CSCCSCc1ccc(Cl)cc1
active: [1]; [8] 99% | [1]; at 50.0 µM 99.2% | [2]; [8] 99% | [2]; at 50.0 µM 99.5% | [3]; [8] 99% | [3]; at 50.0 µM 99.4% | [4]; [8] 99% | [4]; at 50.0 µM 98.9% | [5]; [8] 99% | [5]; at 50.0 µM 99.5% | [6]; [8] 99% | [6]; at 50.0 µM 99.3%
inactive: [1]; [7] 4% | [2]; [7] 25% | [3]; [7] 7% | [4]; [7] -6% | [5]; [7] -6% | [6]; [7] 6%

C1Cc2c3c4c(c5c2C(C1)CCC5)CCCC4CCC3
inactive: [1]; [7] -5% | [1]; [8] 8% | [1]; at 50.0 µM -11.5% | [2]; [7] 1% | [2]; [8] 17% | [2]; at 50.0 µM 10.3% | [3]; [7] -1% | [3]; [8] 13% | [3]; at 50.0 µM 0% | [4]; [7] 3% | [4]; [8] -1% | [4]; at 50.0 µM 34.2% | [5]; [7] 15% | [5]; [8] 8% | [5]; at 50.0 µM -0.85% | [6]; [7] -1% | [6]; [8] 10% | [6]; at 50.0 µM -2.25%

C=C1C(=O)OC2CC(C)C3C=CC(=O)C3CC12 (stereo not given)
active: [1]; at 50.0 µM 88.7% | [2]; at 50.0 µM 91.6% | [3]; at 50.0 µM 91.3% | [4]; at 50.0 µM 89.3% | [5]; [8] 72% | [5]; at 50.0 µM 88.2% | [6]; at 50.0 µM 90.6%
inactive: [1]; [7] 17% | [1]; [8] 55% | [2]; [7] 12% | [2]; [8] 50% | [3]; [7] 15% | [3]; [8] 57% | [4]; [7] 24% | [4]; [8] 40% | [5]; [7] 22% | [6]; [7] 16% | [6]; [8] 34%

CC(=O)Nc1n[n+]([O-])c2cc(C)ccc2[n+]1[O-]
active: [1]; [7] 96% | [1]; [8] 99% | [1]; at 50.0 µM 99.2% | [2]; [7] 96% | [2]; [8] 99% | [2]; at 50.0 µM 99.7% | [3]; [7] 93% | [3]; [8] 99% | [3]; at 50.0 µM 99.4% | [4]; [7] 92% | [4]; [8] 99% | [4]; at 50.0 µM 99% | [5]; [7] 95% | [5]; [8] 99% | [5]; at 50.0 µM 99% | [6]; [7] 97% | [6]; [8] 99% | [6]; at 50.0 µM 99.4%

O=C(SCCCc1ccccc1)c1cc([N+](=O)[O-])cc([N+](=O)[O-])c1
inactive: [2]; at 50.0 µM 66.3% | [5]; at 50.0 µM 66%
active: [1]; [7] 98% | [1]; [8] 87% | [1]; at 50.0 µM 75.7% | [2]; [7] 100% | [2]; [8] 98% | [3]; [7] 99% | [3]; [8] 94% | [3]; at 50.0 µM 85.8% | [4]; [7] 94% | [4]; [8] 89% | [4]; at 50.0 µM 78.6% | [5]; [7] 98% | [5]; [8] 98% | [6]; [7] 98% | [6]; [8] 94% | [6]; at 50.0 µM 76.6%

CN1C=C(C#N)CCC1Sc1ccc(Cl)cc1 (stereo not given)
inactive: [1]; [7] -7% | [1]; [8] 38% | [1]; at 50.0 µM 58.1% | [2]; [7] 5% | [2]; [8] 65% | [2]; at 50.0 µM 58.6% | [3]; [7] 3% | [3]; [8] 54% | [4]; [7] -3% | [4]; [8] 11% | [5]; [7] -4% | [5]; [8] 60% | [5]; at 50.0 µM 59.3% | [6]; [7] 22%
active: [3]; at 50.0 µM 92.6% | [4]; at 50.0 µM 76.8% | [6]; [8] 82% | [6]; at 50.0 µM 86.9%

CCOC(=O)CCCCCN
inactive: [1]; [7] 6% | [1]; [8] 8% | [1]; at 50.0 µM -4.55% | [2]; [7] 1% | [2]; [8] 2% | [2]; at 50.0 µM -7.75% | [3]; [7] 1% | [3]; [8] 7% | [3]; at 50.0 µM 34.1% | [4]; [7] 9% | [4]; [8] -2% | [4]; at 50.0 µM -39.5% | [5]; [7] 2% | [5]; [8] -4% | [5]; at 50.0 µM 1.75% | [6]; [7] 5% | [6]; [8] 6% | [6]; at 50.0 µM -30.3%
